Assay results as given in PubChem BioAssay AID488922 (Johns Hopkins Ion Channel Center, 2010).
The campaign covered roughly 310,000 compounds. About 3,800 (1.2%) were called active.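 The calls were made as follows: active = ratio B-score over 3 SD below the library mean, with starting fluorescence within 5 SD of its mean; inactive = the rest, inconclusive results apart.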 What follows is part of a selection rich in actives, with near analogues and random picks from the rest.

target: Potassium channel subfamily K member 9 (Homo sapiens) (UniProt Q9NPC2); assay: blockers of human TASK-3 (KCNK9) channel – HEK293 cells, thallium flux, primary screen (AID 488922); settings: HEK293 KCNK9, FluxOR thallium flux fluorescence, at 10 µM; active compounds read low;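 as to B-score: negative B-score means less thallium flux so channel inhibition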
Sequence (Q9NPC2 whole entry, looked up): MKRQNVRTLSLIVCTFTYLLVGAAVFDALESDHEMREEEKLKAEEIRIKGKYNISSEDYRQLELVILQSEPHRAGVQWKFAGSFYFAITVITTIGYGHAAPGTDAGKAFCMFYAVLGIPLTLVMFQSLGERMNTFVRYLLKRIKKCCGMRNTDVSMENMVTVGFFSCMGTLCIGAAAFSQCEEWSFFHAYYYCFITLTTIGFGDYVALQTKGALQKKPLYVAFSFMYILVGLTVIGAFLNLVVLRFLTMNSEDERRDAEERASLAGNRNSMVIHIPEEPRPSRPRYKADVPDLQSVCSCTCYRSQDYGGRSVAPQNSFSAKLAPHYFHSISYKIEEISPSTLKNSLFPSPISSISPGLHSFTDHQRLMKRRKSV

Row | SMILES | B-score
1 | CCN(CC)C(=O)Oc1ccc(NC(=O)N2CCOCC2)cc1 | inactive
2 | NC(=O)Nc1cccc(C(F)(F)F)c1 | inactive
3 | O=C1CC(=O)N(Cc2ccccc2)C(=O)N1CCCCCCN1C(=O)CC(=O)N(Cc2ccccc2)C1=O | inactive
4 | CCC(=NCCCO)c1c(O)n(-c2ccc(OC)cc2)c(=O)[nH]c1=O | inactive
5 | CC1=C2C(=O)C3C(CC=C4CC(OC5OC(O)C(O)C(O)C5CO)CCC43C)C2CCC12OC1CC(C)CNC1C2C (stereo not given) | inactive
6 | CN(C)CC1CCCCC1OC(=O)c1ccc(Cl)c(Cl)c1 (stereo not given) | inactive
7 | CCOP(=S)(OCC)C(O)CCCCCn1c(=O)c(F)cn(C2CCCO2)c1=O (stereo not given) | inactive
8 | CCCCn1c(O)c(C(CC)=NCc2ccco2)c(=O)[nH]c1=O | inactive
9 | O=C(O)CCn1cc(C=C2C(=O)NC(=S)NC2=O)c(-c2cccc(Br)c2)n1 | inactive
10 | CCOP(=O)(OCC)C(NC(=O)c1ccc(OC)cc1)C(Cl)(Cl)Cl (stereo not given) | inactive
11 | CCOC(=O)C1SC2(C(F)(F)C(F)F)CC1(O)c1c(c(OC)c3occc3c1OC)O2 (stereo not given) | -8.55 (active)
12 | CCCCCCCCCCCCn1ccc(=N)cc1 | -10.8 (active)
13 | CCN1CCN(c2nc3c(c(=O)[nH]2)CCC3)CC1 | inactive
14 | CCOC(=O)c1c(C)c(C(=O)N2CCC3(CC2)OCCO3)c(C)n1CC | inactive
15 | COC(=O)C1=C(c2cc3ccccc3s2)C[C@@H]2CC[C@H]1N2C(=O)NC(C)C | inactive
16 | Cc1ccc(-c2nc3ccccc3c(=O)n2-c2ccc(Br)cn2)cc1 | inactive
17 | CC(C)(C)c1ccc(CN2C(=O)CN=C(c3ccccc3)c3ccccc32)cc1 | -12.7 (active)
18 | CCCCCCN=C(CC)c1c(O)n(CCCC)c(=O)[nH]c1=O | -12.7 (active)
19 | COc1cc(Cn2c(N)c(C(=O)NCc3ccco3)c3nc4ccccc4nc32)cc(OC)c1OC | inactive
20 | C=CCN1C(=O)NC(=O)/C(=C/c2ccc(OCC(=O)Nc3ccc(C)cc3)cc2)C1=O | inactive
